# Laboratory results reported in PubChem BioAssay AID504648 (National Center for Advancing Translational Sciences (NCATS), 2011).
# Out of some 390,000 compounds screened, about 610 (0.16%) were called active. Not shown: some 4% with an inconclusive outcome. Shown is part of a subset that was picked to be rich in actives. Where a call stands in place of a potency, no number is given. Values without a mark were called inactive. Calls follow the shape of the dose curve; as a rule, active = well fitted inhibition curve with a large enough effect; inconclusive = small, poorly fitted or top-dose-only effect, or effect the other way, or another doubt; inactive = no such curve, though single readings can be large or run the other way.
# Test: Nrf2 qHTS screen for inhibitors: counterscreen for cytotoxicity
# Settings: A549 ARE-Fluc cells, CellTiter-Fluor viability, 18-24 h; series mostly up to 46 µM
# Method in brief: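 Cytotoxicity counterscreen: CellTiter-Fluor fluorescence was measured in A549 ARE_Fluc cells after 18-24 h of compound exposure in a concentration series. The subsequent BugLite luminescent read reports ARE-luciferase activity.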
# Potency is read from the fitted curve at half-maximal effect.
SMILES,Potency,"activity change, negative = cytotoxicity"
COc1ccc(C(CCN2CCOCC2)c2c(OC)cc(OC)c3c2OC(=O)CC3c2ccc(OC)cc2)cc1 (configuration not stated),inactive,–
O=C(c1ccco1)N(Cc1cccs1)c1ccc(O)cc1,inactive,–
Cc1cccc(C)c1-n1c(C)cc(/C=C2\C(=O)NN(c3ccccc3)C2=O)c1C,20.6 µM (active),–
Cc1ccc(OCCn2c(CNc3ccccc3C)nc3ccccc32)cc1,inactive,–
O=C(Nc1cccc(S(=O)(=O)Nc2ccc(Cl)cc2)c1)c1ccc2c(c1)OCCO2,16.4 µM (active),–
COc1cc(F)c(S(=O)(=O)N2CCCN(S(=O)(=O)c3ccc(N)cc3)CC2)c(F)c1,inactive,–
CCC(C)Nc1oc(-c2ccc(COc3ccc(Cl)cc3)o2)nc1C#N (configuration not stated),inactive,–
Cc1ccc(C)c(N2CCN(C(=O)Cn3nc(C)c4sc5ccccc5c4c3=O)CC2)c1,inactive,–
C=CCNC(=O)c1ccc2nc(-c3ccco3)c(-c3ccco3)nc2c1,inactive,–
C=C1CCN(Cc2ccc(OC)cc2)S(=O)(=O)c2ccccc21,inactive,–
COc1ccc(Cn2c(=O)[nH]c3cc(C(=O)N4CCN(C(=O)c5ccco5)CC4)ccc3c2=O)cc1,inactive,–
Cc1cc2c(s1)c1cnn(Cc3c(F)cccc3Cl)c(=O)c1n2C,inactive,–
CSc1ncc(Cl)c(C(=O)Nc2ccc(S(=O)(=O)N3CCCC(C)C3)cc2)n1 (configuration not stated),inactive,–
Cc1cc(C)n2ncc(C(=O)N3CCCC3)c2n1,inactive,–
CCOc1ccc(CNCc2c(C(=O)O)c(C)n(Cc3cccc(OC)c3)c2C)cc1OC,inactive,–
Cc1c(C)n(Cc2ccc(Cl)cc2)c2ccc(C(=O)NCCc3ccc(S(N)(=O)=O)cc3)cc12,inactive,–
O=C(COc1ccccc1)Nc1ccc(N2CCN(C(=O)c3cccs3)CC2)cc1,inactive,–
COc1ccc(-c2nnc(SCC(=O)Nc3ccccc3C)o2)cc1OC,inactive,–
NS(=O)(=O)c1ccc2nc(NC(=O)COc3ccccc3)sc2c1,inactive,–
Cc1cc2c(s1)c1cnn(Cc3cc(F)c(Cl)cc3Cl)c(=O)c1n2C,inactive,–
CCOc1ccc(NC(=O)C(CC(C)C)N2Cc3ccccc3C2=O)cc1 (configuration not stated),inactive,–
COc1ccc(-c2nc(=N)sn2-c2ccccc2)cc1,inactive,–
COc1cccc(OC2=NS(=O)(=O)c3ccccc32)c1,inactive,–
Cc1c(N=Nc2ccc(N(C)C)cc2)c(=O)n(-c2ccccc2)n1C,18.4 µM (active),–
Cc1cc(C)n2ncc(C(=O)Nc3cccc(C#N)c3)c2n1,–,-5.38% [at 9.26 µM]
O=C(NC(c1ccco1)c1cc(Cl)c2cccnc2c1O)c1ccccc1 (configuration not stated),inactive,–

SMILES,Potency,"activity change, negative = cytotoxicity"
COc1ccc(C2Nc3ccccc3C(=O)N2Cc2ccccc2)cc1COc1ccc(C(N)=O)cc1 (configuration not stated),inactive,–
COc1ccc2c(Sc3ccc(C)cc3)c(C(=O)NC(C)c3ccccc3)[nH]c2c1 (configuration not stated),inactive,–
C/C=C/c1ccc(OCCOc2ccc(C=O)cc2OC)c(OC)c1,inactive,–
CNC(=O)[C@]1(C(F)(F)F)C[C@H](CCc2ccccc2)CCCO1,inactive,–
CNC(=O)c1ccsc1NC(=O)c1ccc(S(=O)(=O)N2CCc3ccccc32)cc1,inactive,–
CCOc1cc(-c2nnc(SCC(=O)NC3CCCC3)nc2-c2ccc(OC)c(OCC)c2)ccc1OC,inactive,–
Cc1ccc(CN2CCCn3nc(C(=O)NCc4ccccc4Cl)cc3C2=O)cc1,inactive,–
N#Cc1ccc(OC2=NS(=O)(=O)c3ccccc32)cc1,inactive,–
CC(=O)c1ccc(NC(=O)CSc2c(C(C)C)cnc3c2c(=O)n(C)c(=O)n3C)cc1,inactive,–
OCCNc1ncnc2oc(-c3ccco3)c(-c3ccco3)c12,inactive,–
O=C(CNC(=O)c1ccc(Cl)cc1Cl)OC(C(=O)Nc1cc(C(F)(F)F)ccc1Cl)c1ccccc1 (configuration not stated),inactive,–
O=C1C(F)N([S+](=O)([O-])c2ccc3c(c2)OCCO3)CCN1[S+](=O)([O-])c1c(F)cccc1F (configuration not stated),inactive,–
CCN(CC)c1nc(C#N)nc(OC)n1,inactive,–
Cc1ccccc1OCCSc1nc2ccc(NC(=O)c3ccco3)cc2s1,inactive,–
CC[n+]1cc(C)ccc1/C=C/c1ccc(N(C)C)cc1,9.2 µM (active),–
O=C(Nc1nnc(S(=O)(=O)N2CCCc3ccccc32)s1)c1cccc(F)c1,inactive,–
Cc1cc(Nc2cc(N3CCN(C)CC3)nc(Sc3ccc(NC(=O)C4CC4)cc3)n2)n[nH]1,inactive,–
CCN(CC)CCC(c1ccc2c(c1)OCO2)c1c(OC)cc(OC)c2c(-c3ccccc3)cc(=O)oc12 (configuration not stated),inactive,–
Cc1ccc(/C=C2/SC(=S)N(CCC(=O)NCCCN3CCOCC3)C2=O)cc1,14.6 µM (active),–
Cc1ccc(Nc2c(-c3ccc(N(C)C)cc3)nc3nc[nH]n23)cc1,inactive,–
N#CN1CCC(NC(=O)c2ccc(F)cc2)CC1,inactive,–
CNC(=O)CN1C(=O)c2cccnc2Sc2ccccc21,inactive,–
O=C(NCC1CC1)C1(C(F)(F)F)C/C(=C\CCO)CCCO1 (configuration not stated),inactive,–
N#CN1CCC(NS(=O)(=O)c2cccc(F)c2)C1 (configuration not stated),inactive,–
COc1cc(OC)c2c(c1C(CCN1CCCCC1)c1ccc(N(C)C)cc1)OC(=O)CC2c1ccc(N(C)C)cc1 (configuration not stated),inactive,–
Cc1oc2c(c1C(=O)N1CCOCC1)C(=O)c1ccccc1C2=O,16.4 µM (active),–

SMILES,Potency,"activity change, negative = cytotoxicity"
CCN1CCN(CCCNC(=O)c2ccc3c(c2)sc2nc(-c4ccc(OC)cc4)cn23)CC1,inactive,–
Cc1cc(Nc2cccc(C(F)(F)F)c2)nc2ccc(NC(=O)c3ccc(=O)[nH]c3)cc12,inactive,–
COc1ccc(Cn2c(C(=O)O)c(CNCc3cccc(OC)c3)c3ccc(C)cc32)cc1,8.2 µM (active),–
COc1ccc(C2/C=C\CN(C(=O)c3ccc(C)cc3)C(Cc3ccccc3)C(=O)N2Cc2ccc(F)cc2)cc1 (configuration not stated),inactive,–
Cc1c(Cl)cccc1-c1ccc(CNCCCSc2nnnn2C)o1,inactive,–
COc1cccc(C2c3c(ncn(-c4cccc(Br)c4)c3=N)Oc3ccc4ccccc4c32)c1 (configuration not stated),inactive,–
O=[S+]([O-])(c1ccc2c(c1)OCCO2)N1CCN([S+](=O)([O-])c2c(Cl)cc(Cl)cc2Br)CC1,inactive,–
COc1ccc(-c2ccc(C3C4C=CCCC4(C)C(=O)N3Cc3ccccc3)c(F)c2)cc1OC (configuration not stated),inactive,–
CN(C)Cc1cn(-c2ccccc2)nc1-c1ccccc1,inactive,–
COc1ccc(CN(Cc2ccccc2)C(=O)c2ccc(O)cc2)cc1COc1ccc(NC(C)=O)cc1,inactive,–
N#Cc1nc(NCc2ccc(Cl)c(Cl)c2)c2ncn(CCCO)c2n1,inactive,–
O=C1CSC2(C(=O)N(Cc3ccccc3)c3ccccc32)N1c1cccc(F)c1 (configuration not stated),inactive,–
O=C(/C=C/c1ccc([N+](=O)[O-])o1)NNC(=O)c1ccc(F)cc1,14.6 µM (active),–
CCc1ccccc1NC(=O)N1CCN(C(=O)c2nsc3ccccc23)CC1,inactive,–
O=C1C[C@@H](c2ccc3ccccc3c2)N1S(=O)(=O)c1ccccc1[N+](=O)[O-],inactive,–
COc1ccc(N2CCN(S(=O)(=O)c3ccc4c(c3)CC(=O)N4)CC2)cc1,inactive,–
COc1cc(C(CCN2CCN(c3ccccc3)CC2)c2c(OC)cc(OC)c3ccc(=O)oc23)cc(OC)c1OC (configuration not stated),inactive,–
C/C(=N/NC(=O)CSc1ccccn1)c1ccc([N+](=O)[O-])cc1,inactive,–
CCc1cccc(NC(=O)c2cnc(N3CCOCC3)c3ccccc23)c1,inactive,–
CCN1C(=O)c2ccccc2Sc2ccc(NC(=O)Cc3ccc(OC)cc3)cc21,inactive,–
Cc1onc(-c2ccc(F)cc2F)c1C(=O)Nc1cccc(C(F)(F)F)c1,inactive,–
C=CCCN(C(Cc1ccccc1)C(=O)OC)S(=O)(=O)c1cc(Br)ccc1Br (configuration not stated),inactive,–
Cc1c(C=O)n(C)n(-c2ccccc2)c1=O,inactive,–
O=S(=O)(c1ccc2c(c1)OCCO2)N1CCN(S(=O)(=O)c2cc(F)ccc2F)CC1,inactive,–
Cc1ccc(CNC(=O)C2(C(F)(F)F)C/C(=C\CCO)CCCO2)o1 (configuration not stated),inactive,–
